The panel holds about 83,000 compounds, 20% with a hit somewhere; the sample as a whole holds those more often.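 Assay: single dose, 48 h. Readout: percent growth (0 = no net growth; negative = cell death). Active: <10.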 Unmarked numbers belong to inactive results. The source made the active and inactive calls.
Each compound was assayed on PC-3 prostate (assay: NCI-60 one-dose screen, 48 h (100 = growth as untreated, 0 = no growth, -100 = all killed)). Details: 10 µM unless noted.

Structure (SMILES) | growth
CSc1nnc(-c2cc3c([nH]c4ccccc43)c(-c3cccc(O)c3)n2)n1-c1ccccc1 | 29.9%
Nc1cc(C(=O)NC[C@H]2CN(c3ccc(N4CCC(C(=O)O)CC4)cc3)C(=O)O2)ccc1Cl | 101%
CC(C)(Sc1cc(C(C)(C)C)c(OC(=O)CCCC(=O)O)c(C(C)(C)C)c1)Sc1cc(C(C)(C)C)c(OC(=O)CCCC(=O)O)c(C(C)(C)C)c1 | 36.2%
C=CCn1c(SCC(=O)Nc2ccc(C(=O)/C=C/c3ccc(Cl)cc3)cc2)nnc1-c1ccc(Br)cc1 | 68%
CCOC(=O)c1nn(-c2ccc(S(N)(=O)=O)cc2)c2nc(C)cc(=O)n12 | 101%
CN(C)CCNC(=O)c1cc2c3cc(Cl)ccc3[nH]c2c2ncccc12 | 22.4%
COc1ccccc1NC(=O)N=Nc1c(O)[nH]c2ccccc12 | 89.7%
CC(=O)N1N=C(c2ccc(C(F)(F)F)c(F)c2)CC1c1[nH]c(C)c(C(=O)NCC(F)(F)F)c1C (stereo not given) | 70.8%
O=C(/C=C(/C=C/c1ccc2[nH]ccc2c1)OB(F)F)/C=C/c1ccc2[nH]ccc2c1 | -6.64% (active)
CCOC(=O)c1cc2c(n1Cc1cc(OC)c(OC)c(OC)c1)-c1nc(N)sc1CCC2 | 26.3%
N#Cc1ccc(O)c(C2=NCC(c3ccccc3)O2)c1 (stereo not given) | 31.6%
CC(=O)c1c(C)nc(SCC(=O)Nc2cccc(O)c2)n1-c1ccc(Cl)cc1 | 89.6%
O=C(Nc1cccc2ccccc12)NC1CC1 | 97.4%
CCOC(=O)c1c2c(n3cccc(F)c13)C(=O)c1ncccc1C2=O | 13.7%
O=c1c2ccccc2n2cnc3ccc(Cl)c1c32 | 85.2%
CC(C)c1ccc(-n2c(=S)[nH]c3sc4cc(O)ccc4c3c2=O)cc1 | 100%
N#Cc1c(-c2ccccc2)cc(-c2ccccc2)n(CCCC(=O)Nc2ccccc2N)c1=O | 67.4%
COc1cc2c(cc1OCCCN1CCN(CCCOc3cc4c(cc3OC)C(=O)N3CCC[C@H]3C=N4)CC1)C=CC(C)(C)O2 | -75.3% (active)
CCC(C(=O)[C@@H](C)[C@@H](O)[C@H](C)[C@@H]1O[C@@H]([C@@H](CC)C(=O)ONC(=O)c2ccccc2)CC[C@@H]1C)[C@H]1O[C@]2(C=CC(=O)[C@]3(CC[C@@](C)([C@H]4CC[C@](O)(CC)[C@H](C)O4)O3)O2)[C@H](C)C[C@@H]1C (stereo not given in full) | 8.93% (active)
CN1C(=O)/C(=C\c2nc([P+](c3ccccc3)(c3ccccc3)c3ccccc3)c(N3CCOCC3)o2)SC1=S | 46.1%

Structure (SMILES) | growth
COc1ccc(/C=C/C(=O)c2cccc(OCCCCOc3cccc(C(=O)/C=C/c4ccc(OC)c(OC)c4)c3)c2)cc1OC | 67%
O=S(=O)(Nc1cc(Cl)ccc1Cl)c1ccc(-c2cnc(C3CC3)o2)cc1 | 38.3%
C=C1C(=O)O[C@H]2[C@H]1CC/C(COC(=O)c1cc3ccccc3s1)=C\CC[C@@]1(C)O[C@@H]21 | -56% (active)
N=C(N)c1ccc(-c2ccc(-c3ccccc3)o2)cc1 | -23.3% (active)
c1cnc2c(-c3nc4ccc5[nH]ncc5c4c4c3CCCC4)c[nH]c2c1 | 27.5%
Cc1nc2sc(C(=O)Nc3cccc(Br)c3)c(N)c2cc1C(O)c1ccccc1 (stereo not given) | 30.2%
Cn1ccnc1C(=O)/C=C/c1ccc(CC(=O)Nc2cc(C(F)(F)F)cc(C(F)(F)F)c2)cc1 | 55.9%
C=C1C(=O)O[C@H]2[C@H]1CC/C(Cn1cc(-c3ccccc3)nn1)=C\CC[C@@]1(C)O[C@@H]21 | 37.3%
Oc1c(I)cc(I)cc1CNCc1ccccn1 | 39.5%
CCOC(=O)c1cc2c(n1C)-c1nc(NC(C)=O)sc1CCC2 | 51%
COc1c(C(=O)Nc2ccc(C)c(Br)c2)ccc2ccccc12 | 87.7%
O=C(Nc1ccc(Oc2cccc(F)c2)c(Cl)c1)c1cccnc1 | 24.6%
COC12C=C/C(=C(/C(=O)OCc3ccncn3)C(=O)CCCCCCCCC3(OC)C=C/C(=C(/C(=O)OCc4ccncn4)C(=O)CCCCCCCC1)O3)O2 | -36.7% (active)
COC1=CC(c2ccc[nH]2)=N/C1=C\c1[nH]c(C)c(C(=O)OC(C)C)c1C | 8.84% (active)
O=C(Nc1cccc(Cl)c1)Nc1cccc(Cn2c(=O)[nH]c3ccc(Oc4ncccn4)cc3c2=O)c1 | 36.5%
Cc1ccc(C)n1-c1ccccc1-n1c(C)ccc1C | 98.7%
COc1ccc(/C=C/C(=O)c2ccc(Nc3ccnc4cc(Cl)ccc34)cc2)cc1 | 75%
CCN(CC)c1ccc(\C=N/N=C(N)/C(N)=N\N=C/c2ccc(N(CC)CC)cc2)cc1 | 97.1%
O=[N+]([O-])c1cccc(-c2nc3cc4nc5ccccc5[nH]c4cc3n2)c1 | 93.2%
COc1ccc(/C=C(\C#N)n2nnc3cc(Cl)ccc32)cc1 | 18.8%
